# Results: PubChem BioAssay (NCI)
# Compounds without any hit were thinned out: in the full panel of roughly 83,000, 20% have a hit.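 Cells were grown in 96-well plates and exposed to the test compound at a single concentration for 48 hours; results are reported as percent growth, with values below 10 considered active.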 A number with no mark means an inactive call. Activity calls are given as the source filed them.
# What was measured:
# Test in all cases: NCI-60 one-dose screen, 48 h (100 = growth as untreated, 0 = no growth, -100 = all killed)
# NCI-H23 lung = conditions: 10 µM unless noted
# NCI-H226 lung = conditions: 10 µM unless noted
# NCI-H322M lung = conditions: 10 µM unless noted
# HOP-62 NSCLC = conditions: 10 µM unless noted
# HOP-92 NSCLC = conditions: 10 µM
# NCI-H522 lung = conditions: 10 µM
# A549/ATCC NSCLC = conditions: 10 µM unless noted
# 786-0 renal = conditions: 10 µM unless noted
# COLO 205 colon = conditions: 10 µM unless noted
# DU-145 prostate = conditions: 10 µM unless noted
# K-562 leukemia = conditions: 10 µM unless noted
# MALME-3M melanoma = conditions: 10 µM unless noted
# MDA-MB-231 breast = conditions: 10 µM unless noted
# RXF 393 renal = conditions: 10 µM unless noted
# SF-268 CNS = conditions: 10 µM unless noted
# SF-295 CNS = conditions: 10 µM unless noted
# SF-539 CNS = conditions: 10 µM unless noted
# UACC-257 melanoma = conditions: 10 µM unless noted
# M14 melanoma = conditions: 10 µM unless noted
# NCI-H460 lung = conditions: 10 µM unless noted
Compound,growth (NCI-H23 lung) [%],growth (NCI-H226 lung),growth (NCI-H322M lung) [%],growth (HOP-62 NSCLC) [%],growth (HOP-92 NSCLC) [%],growth (NCI-H522 lung) [%],growth (A549/ATCC NSCLC) [%],growth (786-0 renal) [%],growth (COLO 205 colon),growth (DU-145 prostate) [%],growth (K-562 leukemia),growth (MALME-3M melanoma),growth (MDA-MB-231 breast) [%],growth (RXF 393 renal) [%],growth (SF-268 CNS) [%],growth (SF-295 CNS),growth (SF-539 CNS) [%],growth (UACC-257 melanoma),growth (M14 melanoma),growth (NCI-H460 lung)
O=C(O)c1ccc(Br)nc1,102,98.4%,101,91.6,94.6,87.8,89.6,100,105%,100,100%,94.2%,100,105,95.4,96.9%,97.7,88.3%,101%,–
CCCNC(=O)Oc1ccc(/C(=C(/CC)Cc2ccccc2)c2ccc(OCCN(CC)CC)cc2)cc1,83.8,87.3%,87.4,84.2,55.7,76.8,63.6,80.7,-49% (active),86.1,-31.9% (active),79.6%,60.8,66.8,71.4,97.8%,89.7,82.6%,-35.3% (active),–
OC(c1ccccc1)(c1ccccc1)C(F)(F)F,97.4,112%,116,102,95.7,84.6,99.1,106,107%,109,99.7%,122%,101,120,82.8,107%,101,104%,–,–
COc1cc(C(=O)Nc2ccc(N(C)C)cc2)cc(OC)c1OC,95.4,91%,93.4,94.2,–,–,–,96.4,100%,107,42.8%,80.6%,96.4,95.7,99.1,91.7%,96.1,–,89.8%,99.8%
Cc1ccc(NCc2cn(-c3ccc(C(=O)O)cc3)nc2-c2ccc(C(=O)O)cc2)cc1,92.2,107%,99.7,100,107,86.2,94.9,103,104%,100,102%,93.1%,108,121,92.8,103%,101,97.6%,99.3%,–
O=C(NC1CCN(Cc2ccccc2)CC1)c1cc(-c2cccnc2)nc2ccc(Cl)cc12,67.9,84%,91.6,101,56.5,90.4,56.3,78.7,-37.3% (active),87.5,2.45% (active),74%,58.8,82.1,100,67.6%,63.9,83.2%,77.9%,–
CC(=O)Oc1cc2ccccc2cc1C(C)C,107,101%,115,104,–,–,–,101,112%,126,117%,111%,117,102,111,96.8%,95,–,106%,99%
C[n+]1c2ccccc2c(Nc2ccc(NS(=O)(=O)CCCCN=C(N)N)cc2)c2ccc(N)cc21,26,41%,71.4,32.2,–,–,–,44.1,50.4%,23.7,41%,32.6%,93.9,71,39.7,5.07% (active),43,–,53.2%,10.9%
CCC(C)(CC)c1ccc(O)c(C)c1,98.9,98%,94.4,101,–,–,–,94.8,105%,114,114%,99.8%,106,108,109,105%,100,–,99.7%,105%
CNc1nc2ncn(C)c2c(=O)[nH]1,105,98.5%,88.2,96.5,–,–,–,103,94.5%,106,65.5%,98.8%,90.9,106,95.5,101%,96.2,–,112%,103%
COc1ccc(-c2nc(SCC(C)C)nc(Nc3ccc(C(=O)O)cc3)c2C#N)cc1,88.8,87.7%,96.9,116,89,84.7,89,106,89.7%,88.7,89%,-57.7% (active),109,83.1,91,75.9%,97.1,96.9%,93%,–
COc1ccc(/C(=C(\c2ccccc2)[N+](=O)[O-])c2ccc(OCCN3CCCC3)cc2)cc1,74.9,72.8%,87.2,94.1,59.5,83.7,78.4,15.2,8.89% (active),89.3,13.7%,-7.32% (active),55,25,84.4,31.9%,28.6,-26.1% (active),-73.4% (active),–
CCC(C)(C)c1ccc(OCCCCCCN2CCN(c3ccc(C)c(Cl)c3)CC2)cc1,62.3,73.7%,88.3,98.3,82.6,84.6,97,95.7,91.4%,86,78.4%,86.7%,115,95.6,82.5,85.7%,98.6,110%,93.7%,–
CCN(CC)c1ccc2nc3ccc(N=Nc4ccc(O)cc4)cc3[n+](-c3ccccc3)c2c1,63.9,98.1%,95.8,52.5,88.4,37.2,35.9,88.5,-6.39% (active),82.1,18.2%,35.4%,20.9,30.6,81,66.8%,89.5,-1.57% (active),61.3%,–
CCCCCCCCCC(C)NC(=O)CCl (stereo not drawn),90,96.5%,96.6,102,–,–,–,93.1,113%,102,97.3%,93.8%,93,101,95.1,99.8%,99.9,–,107%,107%
COc1ccc(Nc2c3ccccc3nc3ccccc23)cc1,36.1,6.97% (active),43.3,33.7,–,–,–,43.6,20.1%,21.5,12.4%,42.3%,55.3,28.1,35.9,15.9%,23.3,–,48%,9.36% (active)
OCCN1CCCN(CCCN2c3ccccc3Sc3ccc(C(F)(F)F)cc32)CC1,68.8,92.7%,73.6,74.8,–,–,–,65.1,-81.8% (active),78.8,2.61% (active),44.5%,64.9,47,64.9,31%,67.2,–,7.54% (active),40.7%
